Measurements from PubChem BioAssay AID463173 (ICCB-Longwood Screening Facility, Harvard Medical School, 2010).
In all, about 52,000 compounds went through this assay and about 1,700 (3.3%) were called active. Cut-off read from the data, not from the text of the source: active = survival mostly below about 52% (no sharp cut-off); inactive = mostly above about 56%. The list comes from a sample in which actives are over-represented; it also holds similar structures and randomly drawn compounds.

The molecules below were run on Wild type (assay: growth inhibition of S. aureus wild type versus tarO mutant, primary screen, teichoic acid synthesis inhibitors, RN4220, OD600 (AID 463173)). Settings: S. aureus RN4220 wild type/DeltatarO growth, OD600, 18 h, active compounds read low, screened at 18.75 µg/mL (by protocol).

Compound	survival
CCOCCCNC(=O)C(c1ccccc1)N(Cc1ccc2c(c1)OCO2)C(=O)c1ccc(NC(C)=O)cc1 (stereo not given)	70% (inactive)
COc1cccc(C(=O)Nc2nc(-c3nnn(-c4ccccc4C(F)(F)F)c3C)ns2)c1	76% (inactive)
Cn1c(=O)oc2cc(S(=O)(=O)N3CCCC(C(=O)NCCc4ccc(Cl)cc4)C3)ccc21 (stereo not given)	90% (inactive)
O=C(Nc1cc(-c2nc3ccccc3o2)ccc1Cl)c1sc2c([N+](=O)[O-])cccc2c1Cl	96% (inactive)
Cc1ccccc1NC(=O)c1ccc(NC(=O)N2CCSc3ncccc32)cc1	-4% (active)
CCOC(=O)c1cc(C)n(CC2CCC(C(=O)Nc3cccc(C(C)=O)c3)CC2)c1C (stereo not given)	79% (inactive)
C=CCc1ccccc1OCC(O)CN1CCN(c2ccccc2)CC1 (stereo not given)	54% (inactive)
Cc1ccc(CN2C(=O)CN(C3CCCCCC3)C(=O)C2c2ccc(F)cc2)cc1 (stereo not given)	1% (active)
COc1ccc(C2C=C(c3ccc(F)cc3)Nc3nc(-c4ccc(Cl)cc4)nn32)cc1 (stereo not given)	105% (inactive)
Cc1ccccc1Cn1nnc2c(=O)[nH]c(C3CCN(C(=O)c4ccccc4)CC3)nc21	25% (inactive)
Cc1ccccc1-c1nc(CN2CCC(C(=O)NCc3ccccc3Cl)CC2)c(C)o1	85% (inactive)
Cc1cccc(NC(=O)COC(=O)CCCC2=NS(=O)(=O)c3ccccc3N2)c1	-4% (active)
CCOC(=O)c1c(NC(=O)COc2ccc(F)cc2)sc2c1CCC(C)C2 (stereo not given)	69% (inactive)
CCc1ccc(NC(=O)N(Cc2c[nH]c3ccccc23)C2CCCCC2)cc1	93% (inactive)
CCc1cccc(C)c1NC(=O)c1cc(CN2CCCC2)on1	72% (inactive)
Cc1ccc(-n2nc(C)c(C(=O)NCCCN3CCN(c4ccc(F)cc4)CC3)c2-n2cccc2)cc1	101% (inactive)
COc1ccc(NC(=O)[C@H](Cc2ccccc2)N2Cc3ccccc3C2=O)cc1OC	94% (inactive)
CCC(Oc1ccccc1F)C(=O)N1CCC(c2nc3ccccc3s2)CC1 (stereo not given)	-3% (active)
CCc1ccc(CNC(=O)c2c(C)oc3ncnc(N4CCOCC4)c23)cc1	133% (inactive)
O=C(c1cccs1)N1CCCc2ccccc21	124% (inactive)
Cc1cccc(C)c1NC(=O)c1ccc2c(c1)nnn2C1CCCC1	-6% (active)
Cc1cc(C(=O)Nc2cccc(C)c2C)c2c(C)nn(-c3cccc(F)c3)c2n1	73% (inactive)
Cc1ccn2c(Nc3ccccc3C)c(-c3ccc(N4CCOCC4)cc3)nc2c1	113% (inactive)
COc1ccccc1-c1cc(C(=O)N2CCN(c3ccccc3)CC2)no1	-10% (active)

Compound	survival
CC1CCN(c2ncnc3c2nnn3C)CC1	83% (inactive)
COc1cccc(-n2ccnc2SCC(=O)Nc2c(C)cc(C)cc2C)c1	113% (inactive)
Cc1cccc(C(=O)Nc2ccccc2OCc2cc(=O)n3cc(C)ccc3n2)c1	47% (inactive)
COc1ccc(-c2cc(C(F)(F)F)nc(SCC(=O)N3CCCCC3C)n2)cc1OC (stereo not given)	69% (inactive)
Cc1ccc(OC(C)C(=O)NCC2(N3CCOCC3)CCCCC2)cc1C (stereo not given)	86% (inactive)
CC(C)C(=O)Nc1ccccc1C(=O)OCc1cc(=O)n2nc(C3CC3)sc2n1	100% (inactive)
CN1CCN(C(=O)C(=O)Nc2c3c(nn2-c2ccc(Cl)cc2)CSC3)CC1	71% (inactive)
COc1ccc(CC(=O)Nc2cc(-c3cn4cccnc4n3)ccc2C)cc1OC	85% (inactive)
COc1ccc(Nc2oc(/C=C/c3cc(OC)c(OC)c(OC)c3)nc2C#N)cc1	78% (inactive)
Cc1cc(NC(c2nnc(-c3ccccc3)o2)c2ccccc2F)ccc1Br (stereo not given)	9% (active)
COC(=O)C1=NN(C(=O)c2cccc(OC)c2)C(C)(O)C1 (stereo not given)	123% (inactive)
Cc1cccc(CNC(=O)CCn2ccc3cc(S(=O)(=O)N4CCCC4)ccc32)c1	76% (inactive)
O=C(O)CCC(=O)N1CCc2cc(S(=O)(=O)NCc3ccc(F)cc3)ccc21	85% (inactive)
CCC(C)Sc1oc(-c2ccco2)nc1S(=O)(=O)c1ccc(C)cc1 (stereo not given)	-12% (active)
Cc1ccc2nc(CSc3nnc(NC(=O)CC(C)C)s3)cc(=O)n2c1	60% (inactive)
O=C(Nc1c(C(=O)N2CCN(c3ccccc3)CC2)oc2ccccc12)c1ccc(Br)o1	81% (inactive)
COc1ccc(C)cc1S(=O)(=O)Nc1cccc(-c2ccc(N3CCC(C)CC3)nn2)c1	-4% (active)
COCCNC(=O)c1ccc2c(=O)n(CCc3ccccc3)c(SCC(=O)CC(=O)OC)nc2c1	78% (inactive)
Cc1cccc(OCCCCn2c(C3CC(=O)N(c4ccc(C)cc4C)C3)nc3ccccc32)c1 (stereo not given)	18% (inactive)
COc1ccc(CCNC(=O)CCSCc2ccccc2Cl)cc1OC	88% (inactive)
Cc1ccccc1Nc1c(-c2ccc(N3CCOCC3)cc2)nc2cccc(C)n12	59% (inactive)
Cc1ccc(COc2ccc3oc(-c4ccccc4)c(C(=O)O)c3c2)cc1	54% (inactive)
COc1ccc(CNC(=O)c2ccc3c(c2)N(C)C(=O)C2CCCCN32)cc1OC (stereo not given)	59% (inactive)
Cc1ccc2oc(-c3cc(NC(=O)c4oc5ccccc5c4C)ccc3Cl)nc2c1	81% (inactive)

Compound	survival
COc1ccc(CNS(=O)(=O)c2cc3c(cc2C)n(C)c(=O)c(=O)n3C)cc1	77% (inactive)
Nc1nc2nc(-c3ccc(Cl)cc3)cc(C(F)(F)F)n2n1	144% (inactive)
O=S(=O)(Nc1ccc(-c2ccc(N3CCCC3)nn2)cc1)c1ccc(OC(F)(F)F)cc1	-6% (active)
COc1ccc(C)cc1NC(=O)C(=O)NCC1(c2ccccc2)CCCC1	94% (inactive)
CCN(C(=O)CCc1nc(-c2ccc(C)cc2)no1)c1cccc(C(F)(F)F)c1	0% (active)
Cc1ccc(CCNC(=O)C2COc3ccccc3C2)cc1 (stereo not given)	88% (inactive)
COC(=O)c1c(NC(=O)c2ccc(OC)cc2OC)sc2c1CCCCC2	56% (inactive)
Cc1cc(C)c(OCC(=O)Nc2cccc(-c3nc4ncccc4o3)c2)c(Br)c1	4% (active)
CN(C(=O)c1cc2c(Cl)nc3ccccc3c2s1)c1cccc(C(F)(F)F)c1	80% (inactive)
Cc1csc2nc(COC(=O)c3cccc(NC(=O)COc4ccc(Cl)cc4)c3)cc(=O)n12	78% (inactive)
CCS(=O)(=O)c1ncc(Cl)c(C(=O)Nc2ccc(S(=O)(=O)N(C)c3ccccc3)cc2)n1	8% (active)
CCOc1ccc(C(=O)CSc2nnc3cc(C)c4ccccc4n23)cc1	85% (inactive)
Cc1cc(C)cc(-n2c(C)nc3cc(C(=O)NCc4ccc(F)cc4)ccc32)c1	138% (inactive)
Cc1noc(-c2ccc(-c3noc(-c4ccc(Cl)cc4)n3)cc2)n1	87% (inactive)
CC(C)Oc1ccc(CNC(=O)c2sc3ncccc3c2-n2cccc2)cc1	64% (inactive)
Cc1nn2c(=O)cc(COC(=O)c3ccc(NC(=O)c4ccc(C(C)(C)C)cc4)cc3)nc2s1	74% (inactive)
CC(C)(C)C(=O)Nc1ccc(-c2nc3ccc(NC(=O)C(C)(C)C)cc3[nH]2)cc1	148% (inactive)
COc1ccccc1-c1ccnc2c(-c3ccc(Br)cc3)c(C)nn12	77% (inactive)
COCCCNC(=O)CSC1=Nc2ccccc2C2=NC(CCC(=O)NCc3ccccc3OC)C(=O)N12 (stereo not given)	73% (inactive)
CC(C)OCCCNC(=O)C(=O)Nc1c2c(nn1-c1ccccc1)CS(=O)(=O)C2	-6% (active)
Cc1cccc(OC(=O)c2cc(-c3ccc(Cl)cc3)on2)c1C	116% (inactive)
COC(=O)c1sc2cccc(F)c2c1S(=O)(=O)N1CCN(c2cccc(C)c2)C(C)C1 (stereo not given)	87% (inactive)
CCn1c2ccccc2c2cc(NC(=O)COc3cc(C)ccc3C)ccc21	18% (inactive)
COc1cccc(OCc2nc3ccccc3n2Cc2ccccc2C)c1	87% (inactive)

Compound	survival
COc1ccc(NC(=O)C2=C(C)Nc3ncnn3C2c2ccc[nH]2)cc1 (stereo not given)	83% (inactive)
Cc1ccc2oc(-c3cc(NC(=O)/C=C/c4ccco4)ccc3Cl)nc2c1	25% (inactive)
O=C(Nc1ccc(O)c(-c2nc3ccccc3o2)c1)c1ccc(Br)cc1	88% (inactive)
CC1=C(C(=O)OCc2ccc(C)cc2)C(c2ccccc2F)CC(=O)N1 (stereo not given)	115% (inactive)
CCOC(=O)c1c(S(=O)(=O)N2CCC(C(=O)Nc3cccc(C#N)c3)CC2)c(C)n(C)c1C	115% (inactive)
CC(C)Cn1c(=O)c2ccccc2n2c(CCC(=O)N3CCN(c4ccccc4)CC3)nnc12	127% (inactive)
CC(=O)N1c2ccc(S(=O)(=O)N3CCCCCC3)cc2CC1C(=O)NCc1ccccc1F (stereo not given)	131% (inactive)
CCOc1ccc(NC(=O)CCCc2nc(-c3cccc(OC)c3)no2)cc1	87% (inactive)
Cc1ccc(NS(=O)(=O)c2ccc3c(c2)NC(=O)CCS3)c(Br)c1	-3% (active)
CCOc1ccc(OCC)c(NS(=O)(=O)c2c(C(=O)N3CCCCCC3)c(C)n(C)c2C)c1	71% (inactive)
CCOc1ccc(CNC(=O)c2cc3c(=O)n(C)c4ccccc4c3s2)cc1	84% (inactive)
COc1ccc(C(=O)n2nc(-c3ccc(Cl)cc3)nc2NCc2ccco2)cc1	99% (inactive)
O=c1oc2ccc(Br)cc2cc1-c1nc(-c2ccccc2)no1	66% (inactive)
COc1ccc(C(=O)NCC(c2cccs2)S(=O)(=O)c2ccc(C)cc2)cc1 (stereo not given)	143% (inactive)
COCCCNC(=O)c1ccc(Cn2c(=O)c3ccccc3n(CC(=O)Nc3ccc(C)cc3C)c2=O)cc1	100% (inactive)
CCN(CC)CCOC(=O)c1ccc(NC(=O)c2cc3c(s2)-c2ccccc2OC3)cc1	5% (active)
COc1ccc(NC(=O)Cn2c(=O)n(-c3ccccc3)c(=O)c3ccc(C(=O)NCc4ccc5c(c4)OCO5)cc32)cc1	154% (inactive)
COc1ccc(-c2cn3nc(N4CCCC(C(=O)Nc5ccccc5OC)C4)sc3n2)cc1 (stereo not given)	135% (inactive)
COc1cc(NC(=O)c2c(C)nn(-c3ccc(F)cc3)c2-n2cccc2)cc(OC)c1	70% (inactive)
Cc1cc(C)cc(OCCn2c(C3CC(=O)N(c4ccccc4Cl)C3)nc3ccccc32)c1 (stereo not given)	97% (inactive)
Nc1cc(=O)nc(SCC(=O)Nc2ccccc2)n1CCc1ccccc1	69% (inactive)
COc1cccc(-c2cc(C(=O)Nc3cnn(Cc4ccc(Cl)cc4Cl)c3)no2)c1	112% (inactive)
COc1cc(Cl)c(NC(=O)CN2C(=O)c3cccnc3Sc3ccccc32)c(OC)c1	72% (inactive)
